# Screening results: PubChem BioAssay, National Center for Advancing Translational Sciences (NCATS)
# Hits are enriched below; roughly 3.8% of the tested compounds scored in any of these assays.
# ATXN2 expr inh: Primary qHTS for Inhibitors of ATXN expression; HEK-293 ATXN2-luciferase reporter, luminescence, 24 h; actives 0.72% (n = 360,000); Potency, µM (doses to about 57 µM), for inactives: top-dose activity change, negative = inhibition, actives largely listed as inhibitors; AID 1745845, 2022; also: % is scaled to controls: 0 for no effect and ±100 for the full control effect; nearly all actives have a fitted effect of over 55% in size
#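 ATXN2-luciferase reporter cells (luciferase flanked by upstream and downstream ATXN2 gene portions) were treated 24 h at 37 °C with compounds at up to 57 uM. SteadyGlo luminescence gave expression; GF-AFC fluorescence gave viability.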
# HepG2 tox: qHTS for Inhibitors of TGF-b: Cytotox Counterscreen | actives 0.76% (n = 410,000) | HepG2 CAGA-GFP viability, ATP luminescence, 18 h | AID 588856, 2011 | Potency, µM (doses to about 46.1 µM), for inactives: at the top dose activity change, negative = cytotoxicity, hits mostly cytotoxic
#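 HepG2 CAGA-GFP cells (1000/well, DMEM with 1% FBS) received compound, then TGF-beta at 500 pg/mL final, and were incubated 18 hours at 37 degrees C. Viability was read by CellTiter-Glo luminescence. Media-only wells were set as complete cell-killing and DMSO as no toxicity.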
# ATXN viability: Viability Counterscreen for Primary qHTS for Inhibitors of ATXN expression. S2 cells (HEK-293 line with an ATXN2-luciferase reporter) viability, CellTiter-Fluor protease fluorescence, 24 h. Potency, µM (doses to about 56.7 µM), actives largely listed as cytotoxic. actives 0.49% (n = 400,000). AID 651635, 2014; also: nearly all actives have a fitted effect of over 40% in size
# A549 viability: Nrf2 qHTS screen for inhibitors: counterscreen for cytotoxicity; A549 ARE-Fluc cells, CellTiter-Fluor viability, 18-24 h; Potency, µM (titrated, usually from 46 µM), for inactives: top-dose activity change, negative = cytotoxicity, usual class: inhibitors; actives 0.16% (n = 390,000); AID 504648, 2011; also: % is scaled to controls: 0 for no effect and ±100 for the full control effect
#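 Cytotoxicity counterscreen: CellTiter-Fluor fluorescence was measured in A549 ARE_Fluc cells after 18-24 h of compound exposure in a concentration series. The subsequent BugLite luminescent read reports ARE-luciferase activity.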
# TGFb SMAD3 inh: qHTS for Inhibitors of TGF-b; actives 1.2% (n = 410,000); HepG2 CAGA-GFP TGF-b/SMAD3 reporter, GFP fluorescence, 18 h; TGF-beta stimulated, 500 pg/mL final; Potency, µM (doses to about 46.1 µM), for inactives: at the highest dose activity, negative = inhibition, actives largely listed as inhibitors; AID 588855, 2011; also: % is scaled to controls: 0 for no effect and ±100 for the full control effect; nearly all actives have a fitted effect of over 65% in size
#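 Inhibition was scored as loss of TGF-beta-induced (500 pg/mL final, 18 hours, 37 degrees C) GFP in HEPG2 cells carrying a CAGA-GFP reporter, in DMEM with 1% FBS. Well GFP was summed per cell; Activity was normalised to unstimulated and stimulated DMSO wells, then concentration-response fitting.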
# Nrf2 block: Nrf2 qHTS screen for inhibitors; A549 ARE-Fluc reporter, luciferase luminescence, 18-24 h; Potency, µM (titrated, usually from 46 µM), for inactives: at the top dose activity change, negative = inhibition, actives largely listed as inhibitors; actives 2.1% (n = 360,000); also: % is scaled to controls: 0 for no effect and ±100 for the full control effect; nearly all actives have a fitted effect of over 60% in size
#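 Quantitative HTS in A549 cells stably bearing an antioxidant response element-firefly luciferase construct. Inhibition of Nrf2-driven transcription was scored by luminescence after 18-24 h of compound exposure at 37 °C.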
# * hit, by the source's call; i = inactive; ? = inconclusive; . = no result given; [ ] = another dose, or the depositor's remark. Calls follow the shape of the dose curve; as a rule, active = well fitted curve in the direction sought with a large enough effect; inconclusive = small, poorly fitted or top-dose-only effect, or another doubt; inactive = no such curve, though single readings can be large; an effect the other way counts as inactive or inconclusive. Potency is read from the fitted curve at half-maximal effect.
SMILES,ATXN2 expr inh,HepG2 tox,ATXN viability,A549 viability,TGFb SMAD3 inh,Nrf2 block
CC1=CC2=NC(=O)/C(=C\c3cccn3CCOc3cc(C)ccc3C)C(=N)N2O1,-27%,3%,i,-16%,?,-28%
Cc1cc(OC(C)C(=O)N2CCN(c3ccc(F)cc3)CC2)c2c(C)c(C)c(=O)oc2c1 (stereo unspecified),-3%,-6%,i,-18%,1%,26µM*
C=C1CN(C(C(=O)OC)C(C)C)S(=O)(=O)c2ccc(F)cc21 (stereo unspecified),.,0%,.,-3%,-20%,6%
CC(C)=C[C@H]1C[C@H](C)[C@H]2CC[C@H](C)c3c(O[C@@H]4OC[C@@H](O)[C@H](O)C4O)c(O)c(C)c1c32 (stereo partly specified),?,22µM*,?,-11%,?,-16%
Cc1ccc2[nH]c(=O)c3cc(C(=O)NCCCN4CCC(C)CC4)sc3c2c1,28µM*,-57%,20µM*,1%,-1%,10%
COc1ccc(C(=O)Nc2ccc3c(c2)N(C2CCCC2)C(=O)c2ccccc2S3)cc1OC,95%,-4%,?,-7%,21%,.
Cc1ccc(C)c2sc(N3CCN(C(=O)c4ccco4)CC3)nc12,?,-52%,i,-19%,10µM*,.
CC(C)(C)C1=CC(=Nc2ccccc2N)C=C(C(C)(C)C)C1=O,14%,-50%,i,?,?,?
CCOC(=O)c1c(C)[nH]c(C(=O)Cn2nnc(-c3ccccc3Cl)n2)c1C,-7%,-27%,?,-8%,-10%,?
Cc1ccc(S(=O)(=O)CC(CN2CCCCC2)N2CCCCC2)cc1 (stereo unspecified),?,-93%,i,?,16µM*,?
CCC1C/C(=C\c2cc(OC)c(OC)cc2OC)C(=O)/C(=C/c2cc(OC)c(OC)cc2OC)C1 (stereo unspecified),?,8.9µM*,?,?,?,18µM*
COc1ccc(CNC(=O)c2ccc3nc(CCc4ccccc4)oc3c2)cc1,7%,-11%,i,6%,?,.
CC1=C(C(=O)Nc2ccccc2C)C(c2ccccn2)n2nc(SCc3ccccc3F)nc2N1 (stereo unspecified),.,7%,.,6%,?,2%[9.27 µM]
O=C(Nc1cccc(S(=O)(=O)N2CCCC2)c1)c1cc(-c2ccccn2)nc2ccccc12,0%,-16%,i,-1%,-5%,9.2µM*
O=[N+]([O-])c1ccc(N/N=C/c2c[nH]c3ccccc23)c(S(=O)(=O)Nc2ccc(Cl)cc2)c1,0%,-22%,i,21µM*,-12%,15µM*
Cc1cc(C(=O)COC(=O)c2ccc(O)cc2O)c(C)n1-c1ccccc1,88%,-56%,?,-11%,?,-8%
CCOc1ccc(OCC(=O)NCCS(=O)(=O)N2CCN(c3ccccc3F)CC2)cc1,.,-21%,.,-1%,-9%,.
CC(=O)Nc1ccc(NC(=O)C(C)Oc2ccc(Cl)cc2Cl)cc1 (stereo unspecified),.,-19%,i,24%,-7%,12%
COC(=O)c1sccc1NC(=O)Nc1ccc(F)cc1F,5%,-15%,i,1%,-4%,2%
O=C(NCc1ccc(F)cc1)c1ccc(NC(=O)N2CC3CCCN3c3ccccc32)cc1 (stereo unspecified),-23%,-8%,?,3%,-26%,-23%
Cn1nc(C(F)(F)F)c(/C=N/OC(=O)c2ccccc2)c1Sc1ccc(Cl)cc1,-33%,16%,i,-7%,?,15µM*
O=C(Nc1ccc2c(c1)OCCO2)C1CCCN1C(=O)Nc1ccc(F)cc1 (stereo unspecified),-22%,2%,i,-7%,-1%,7%
COc1ccc(CN2CCN(c3ccc(F)cc3)CC2)c(OC)c1OC,-22%,19%,i,-3%,10%,-29%
O=C(CSc1nnc(-c2ccc(Br)cc2)n1C1CCCCC1)N1CCCC1,-26%,-15%,i,-10%,5%,9%
COc1ccc(C(=O)c2sc(Nc3ccccc3)nc2N)cc1,-5%,-54%,i,-7%,11µM*,?
SMILES,ATXN2 expr inh,HepG2 tox,ATXN viability,A549 viability,TGFb SMAD3 inh,Nrf2 block
COc1ccccc1-c1noc(-c2ccc(N3CCOCC3)c([N+](=O)[O-])c2)n1,50%,-4%,i,-2%,-1%,-11%
CN(C)c1ccc(CN(Cc2ccco2)C(=O)COc2ccc(F)cc2)cc1,.,-13%,.,1%,.,?
COc1ccc(-c2nnc(NC(=O)c3ccc(F)cc3)o2)cc1,-15%,-19%,20µM*,-7%,?,?
Cc1cccc(NC(=O)CSc2nnc3scc(-c4ccccc4)n23)c1,-38%,-17%,i,1%,-2%,-25%
O=C(C1=C[C@H](C2CCCCC2)C[C@H](OCCCCO)O1)N1CCN(Cc2ccc3c(c2)OCO3)CC1,0%,-29%,i,?,-28%,18µM*
C#Cc1ccc(NC(=O)C2(C)CCN2C(=O)CC(c2ccccc2)c2ccccc2)cc1 (stereo unspecified),?,-4%,i,.,-28%,.
Cc1ccccc1CC(=O)Nc1ccc(C(=O)N2CCCC2)cc1,5%,-6%,i,1%,19%,0%
COc1cccc(/C=C2/SC(=S)N(CCCC(=O)Nc3ccc(O)cc3)C2=O)c1,16µM*,-72%,?,?,?,?
CC(C)c1ccc(NC(=O)c2cnc3sc(N4CCCC4)nn3c2=O)cc1,.,10%,.,-8%,-14%,2.3µM*
C[C@@H]1CN([C@H](C)CO)C(=O)c2cc(-c3ccc(C(=O)N(C)C)cc3)cnc2O[C@@H]1CN(C)C(=O)c1cccnc1,3%,-1%,i,.,9%,.
Cc1ccc(C(=O)/C=C/c2ccccc2)o1,8%,-49%,i,-8%,-25%,2%
C=C(C)C1CCC2(C(=O)O)CCC3(C)C(CCC4C5(C)C(C=O)C(O)C(C)(C)C5CCC43C)C12 (stereo unspecified),?,-27%,?,?,13µM*,?
CCOc1ccc(S(N)(=O)=O)cc1-c1nc2c(C(C)(C)C)nn(C)c2c(=O)[nH]1,-8%,-45%,i,0%,-2%,?
COc1cccc(-c2cc(CC3(O)CCN(CCCc4ccccc4)CC3)on2)c1,-48%,-3%,i,3%,-1%,-9%
O=S(=O)(NCC(c1ccccc1)N1CCNCC1)c1ccc(Cl)cc1 (stereo unspecified),?,-101%,?,-3%,13µM*,13%
